About 1,500 (3.8%) of roughly 39,000 compounds were called active. The full list was thinned out, with actives kept by preference.

The test system of this test is HSkMC (human skeletal muscle cells). Description: cytotoxicity call (relative viability < 0.9). The note with it: 10 µM.
As to `C[C@@H]1CN([C@H](C)CO)C(=O)c2cc(NC(=O)Nc3cccc4ccccc34)ccc2O[C@@H]1CN(C)Cc1ccc(-c2ccccc2)cc1`, the cytotoxicity call is “inactive”.
Then `C[C@@H]1CCCCO[C@@H](CN(C)C(=O)Nc2ccc(C(F)(F)F)cc2)[C@@H](C)CN([C@@H](C)CO)C(=O)c2cc(NC(=O)C3CCCCC3)ccc2O1`, with “inactive”.
`CC(C)NC(=O)Nc1ccc2c(c1)CC(=O)N([C@@H](C)CO)C[C@@H](C)[C@@H](CN(C)Cc1ccc(Oc3ccccc3)cc1)O2`: the cytotoxicity call was “inactive”.
As for `COc1ccc(C(=O)CO)cc1`, the cytotoxicity call was “inactive”.
As for `Cn1cc(-c2ccno2)c(C(=O)O)n1`, the cytotoxicity call was “inactive”.
Take `CS(C)(=O)=O`: the cytotoxicity call is “inactive”.
Regarding `C[C@H]1CN([C@@H](C)CO)C(=O)Cc2cc(NC(=O)Cc3ccccc3)ccc2O[C@H]1CN(C)S(=O)(=O)c1ccccc1`, the cytotoxicity call is “inactive”.
Consider `C[C@H](CO)N1C[C@H](C)[C@H](CN(C)C(=O)Nc2ccc(C(F)(F)F)cc2)Oc2c(NC(=O)Nc3ccc(C(F)(F)F)cc3)cccc2C1=O`, for which the cytotoxicity call is “active”.
As to `Cc1ccc(S(=O)(=O)Nc2ccc3c(c2)C(=O)N([C@@H](C)CO)C[C@H](C)[C@H](CN(C)Cc2ccc(C(F)(F)F)cc2)O3)cc1`, the cytotoxicity call is “inactive”.
In the case of `C[C@@H]1CN([C@@H](C)CO)C(=O)Cc2cc(NS(C)(=O)=O)ccc2O[C@H]1CN(C)Cc1ccc(C(F)(F)F)cc1`, the cytotoxicity call was “inactive”.
For the compound `COc1ccc(S(=O)(=O)Nc2ccc3c(c2)C(=O)N([C@@H](C)CO)C[C@@H](C)[C@H](CN(C)Cc2ccc(Cl)c(Cl)c2)OCCCC[C@@H](C)O3)cc1`, the cytotoxicity call was “active”.
Turning to `C[C@@H]1CN([C@H](C)CO)C(=O)c2cc(NC(=O)Nc3ccc4c(c3)OCO4)ccc2O[C@@H](C)CCCCO[C@@H]1CN(C)Cc1ccc2c(c1)OCO2`, the cytotoxicity call was “inactive”.
In the case of `CC(C)NC(=O)Nc1ccc2c(c1)C(=O)N([C@@H](C)CO)C[C@@H](C)[C@H](CN(C)S(=O)(=O)c1cn(C)cn1)OCCCC[C@H](C)O2`, the cytotoxicity call was “inactive”.
`O=C(N[C@@H]1C=C[C@@H](CC(=O)N2CCOCC2)O[C@@H]1CO)c1ccc2c(c1)OCO2`: the cytotoxicity call was “inactive”.
Regarding `O=C(NCC1CC1)c1cc2c(c(-c3cccc(-c4ccccc4F)c3)n1)[C@@H](CCO)N(C(=O)CC1CC1)C2`, the cytotoxicity call was “inactive”.
In the case of `CCOC(=O)C1CCN(S(=O)(=O)c2c(C)n(C)c(=O)n(C)c2=O)CC1`, the cytotoxicity call is “inactive”.
Then `C[C@@H]1CN([C@@H](C)CO)C(=O)c2cccc(NC(=O)Nc3ccccc3)c2O[C@H]1CN(C)Cc1ccc(-c2ccccc2)cc1`, with “active”; and `O=C1N(Cc2ccccc2)Cc2ccccc2C[C@@]12N=C(c1ccc(OCCCO)cc1)O[C@H]2c1ccccc1`, with “active”.
Consider `O=C(NC1CC1)[C@@H]1c2ccccc2C(=O)N(Cc2cc(C(F)(F)F)cc(C(F)(F)F)c2)[C@H]1c1ccc(CO)cc1`, for which the cytotoxicity call is “inactive”.
With `C[C@@H]1CN([C@H](C)CO)C(=O)c2cccc(NC(=O)c3ccc(-c4nccs4)cc3)c2O[C@@H]1CN(C)Cc1ccc(C(F)(F)F)cc1`, the cytotoxicity call was “inactive”.
For the compound `C[C@H](CO)N1C[C@H](C)[C@@H](CN(C)S(C)(=O)=O)Oc2ccc(NS(=O)(=O)c3cccs3)cc2CC1=O`, the cytotoxicity call is “inactive”.
Turning to `C[C@@H]1O[C@@H](O[C@H]2[C@H](O[C@H]3[C@H](O)[C@@H](O[C@@H]4O[C@H](CO)[C@@H](O)[C@H](O)[C@H]4O)[C@H](O[C@H]4CC[C@]5(C)[C@H]6CC[C@]78OC[C@@]9(CCC(C)(C)C[C@@H]97)[C@H](O)C[C@@]8(C)[C@]6(C)CC[C@H]5C4(C)C)O[C@@H]3C(=O)O)O[C@H](CO)[C@H](O)[C@@H]2O)[C@H](O)[C@H](O)[C@H]1O`, the cytotoxicity call was “active”.
For `CC=C(C)C(=O)OC1C(OC(C)=O)C2(CO)C(O)CC3(C)C(=CCC4C5(C)CCC(OC6OC(C(=O)O)C(OC7OC(CO)C(O)C(O)C7O)C(O)C6OC6OC(CO)C(O)C(O)C6O)C(C)(CO)C5CCC43C)C2CC1(C)C` (stereo not drawn) the value was “active”; for `C[C@H](CO)N1C[C@H](C)[C@H](CN(C)C(=O)NC2CCCCC2)Oc2c(NC(=O)Nc3ccc(C(F)(F)F)cc3)cccc2C1=O`, “inactive”; for `Cc1noc(C)c1NC(=O)Nc1ccc2c(c1)C(=O)N([C@H](C)CO)C[C@@H](C)[C@H](CN(C)C(=O)Nc1c(C)noc1C)OCCCC[C@@H](C)O2`, “inactive”.
Consider `CCS(=O)(=O)Nc1ccc2c(c1)C(=O)N(C)[C@H]1CC[C@H](CC(=O)N3CCN(C)CC3)O[C@@H]1CO2`, for which the cytotoxicity call was “inactive”.
Consider `Cc1noc(C)c1NC(=O)N(C)C[C@@H]1OCCCC[C@@H](C)Oc2ccc(NC(=O)Nc3cccc4ccccc34)cc2C(=O)N([C@H](C)CO)C[C@@H]1C`, for which the cytotoxicity call was “inactive”.
Take `C[C@H]1CN([C@@H](C)CO)C(=O)c2cc(NC(=O)Nc3ccc4c(c3)OCO4)ccc2O[C@H]1CN(C)S(=O)(=O)c1cn(C)cn1`: the cytotoxicity call is “inactive”.
Turning to `C[C@@H]1CN([C@@H](C)CO)C(=O)Cc2cc(NC(=O)Nc3ccc4c(c3)OCO4)ccc2O[C@H]1CN(C)Cc1ccc(C(F)(F)F)cc1`, the cytotoxicity call is “inactive”.
In the case of `COc1ccc(C#Cc2ccc([C@@H]3[C@@H](CO)N4CCCCN(S(=O)(=O)c5cn(C)cn5)C[C@H]34)cc2)cc1`, the cytotoxicity call is “active”.
For `C#CC[C@H](c1nc2cc(Cl)ccc2c(=O)n1Nc1ccccc1)N(CCCN)C(=O)c1cccc(Cl)c1F` the value was “active”.
With `COc1ccc(S(=O)(=O)N2CC(NC(=O)Cn3ccc(=O)n(C)c3=O)C2)cc1`, the cytotoxicity call is “inactive”.
`CO[C@@H]1CN(C)C(=O)c2cc(NS(=O)(=O)CC(F)(F)F)ccc2OC[C@@H](C)N(Cc2cccnc2)C[C@@H]1C`: the cytotoxicity call is “inactive”.
Then `COc1ccc(-c2oc3c(CC=C(C)C)c(OC4OC(CO)C(O)C(O)C4O)cc(O)c3c(=O)c2OC2OC(C)C(O)C(O)C2O)cc1` (stereo not drawn), with “inactive”; and `C[C@@H]1CN([C@@H](C)CO)C(=O)c2cc(NC(=O)Nc3cccc4ccccc34)ccc2O[C@H]1CN(C)Cc1ccc(C(F)(F)F)cc1`, with “inactive”.
Turning to `C[C@H](CO)N1C[C@H](C)[C@H](CN(C)S(=O)(=O)c2cn(C)cn2)OCCCC[C@H](C)Oc2ccc(NC(=O)Nc3ccc(C(F)(F)F)cc3)cc2C1=O`, the cytotoxicity call was “inactive”.
Then `C[C@H]1CN([C@@H](C)CO)C(=O)c2cc(NC(=O)Nc3ccc4c(c3)OCO4)ccc2O[C@H]1CN(C)Cc1ccc(C(F)(F)F)cc1`, with “inactive”; and `Cc1noc(C)c1NC(=O)Nc1ccc2c(c1)CC(=O)N([C@@H](C)CO)C[C@@H](C)[C@H](CN(C)Cc1ccc(C(=O)Nc3ccccc3N)cc1)O2`, with “inactive”; and `C=c1cc(C)ccc1=C1NN=C(NC(C)=O)O1`, with “inactive”.
With `CC(C)C[C@@H]1C(=O)O[C@H](C)C(=O)N(C)[C@@H](CC(C)C)C(=O)O[C@H](Cc2ccc(N3CCOCC3)cc2)C(=O)N(C)[C@@H](CC(C)C)C(=O)O[C@H](C)C(=O)N(C)[C@@H](CC(C)C)C(=O)O[C@H](Cc2ccc(N3CCOCC3)cc2)C(=O)N1C`, the cytotoxicity call was “active”.
For the compound `C[C@@H]1CCCCO[C@@H](CN(C)Cc2ccc(C(=O)O)cc2)[C@@H](C)CN([C@@H](C)CO)C(=O)c2cc(NC(=O)Nc3cccc4ccccc34)ccc2O1`, the cytotoxicity call was “inactive”.
For `O=C(NCc1ccccc1)[C@@]1(CCS(=O)(=O)c2ccccc2)COC(c2ccc(OCCCO)cc2)=N1` the value was “inactive”; for `O=C(/C=C/c1cc2c(cc1Br)OCCO2)c1c(-c2ccccc2)c2cc(Cl)ccc2[nH]c1=O`, “active”; for `COc1ccc(NC(=O)Nc2ccc3c(c2)C(=O)N([C@H](C)CO)C[C@H](C)[C@H](CN(C)Cc2ccc(Cl)c(Cl)c2)OCCCC[C@H](C)O3)cc1`, “active”.
With `C[C@@H]1CCCCO[C@H](CN(C)C(=O)Cc2ccccc2)[C@@H](C)CN([C@@H](C)CO)C(=O)c2cc(NS(=O)(=O)c3ccc(F)cc3)ccc2O1`, the cytotoxicity call is “inactive”.
For `CCC(=O)N[C@H]1C=C[C@H](CC(=O)OC)O[C@@H]1CO` the value was “inactive”.
In the case of `CC1(C)[C@H]2CC[C@@]1(C)c1nn(-c3ccccc3)c(C(F)(F)F)c12`, the cytotoxicity call was “inactive”.
In the case of `C[C@H](CO)N1C[C@H](C)[C@H](CN(C)Cc2ccc(Cl)c(Cl)c2)Oc2ccc(NS(=O)(=O)c3ccc(Cl)cc3)cc2C1=O`, the cytotoxicity call is “active”.
On to `C[C@@H]1CN([C@@H](C)CO)C(=O)Cc2cc(NC(=O)Nc3ccccc3)ccc2O[C@@H]1CN(C)Cc1ccc(-c2ccccc2)cc1`, for which the cytotoxicity call is “inactive”.
For `CC(C)NC(=O)Nc1ccc2c(c1)CC(=O)N([C@@H](C)CO)C[C@@H](C)[C@H](CN(C)Cc1ccc(Oc3ccccc3)cc1)O2` the value was “inactive”; for `CC(C)CC(NC(=O)C(C)NC(=O)CNC(=O)C(NC=O)C(C)C)C(=O)NC(C)C(=O)NC(C(=O)NC(C(=O)NC(C(=O)NC(Cc1c[nH]c2ccccc12)C(=O)NC(CC(C)C)C(=O)NC(Cc1c[nH]c2ccccc12)C(=O)NC(CC(C)C)C(=O)NC(Cc1c[nH]c2ccccc12)C(=O)NC(CC(C)C)C(=O)NC(Cc1c[nH]c2ccccc12)C(=O)NCCO)C(C)C)C(C)C)C(C)C` (stereo not drawn) [GRAMICIDIN (gramicidin A shown) ], “active”; for `C[C@@H]1CCCCO[C@H](CN(C)C(=O)CCC(F)(F)F)[C@H](C)CN([C@@H](C)CO)C(=O)c2cc(NC(=O)Nc3ccc4c(c3)OCO4)ccc2O1`, “inactive”.
Consider `C[C@@H]1CN([C@H](C)CO)C(=O)c2cc(NC(=O)Nc3ccc(C(F)(F)F)cc3)ccc2O[C@@H]1CN(C)CC1CCCCC1`, for which the cytotoxicity call was “active”.

The values are drawn from the antibiotic and cytotoxicity screens of Wong et al. (2023).
